Bioassay records: PubChem, ICCB-Longwood Screening Facility, Harvard Medical School
An excerpt weighted towards active compounds, which were near 1.4% of everything screened.
Mtb MbtI inh = inhibitors of Mycobacterium tuberculosis siderophore enzyme MbtI; AID 493033; 100,000 tested, 0.89% active; P9WFX0; inhibition, % (concentration not given with the values); purified MbtI enzyme, fluorescence intensity read-out; in the data active means inhibition mostly above about 56%, no sharp cut-off; inactive means mostly below about 77%
Target sequence (P9WFX0 whole entry, looked up): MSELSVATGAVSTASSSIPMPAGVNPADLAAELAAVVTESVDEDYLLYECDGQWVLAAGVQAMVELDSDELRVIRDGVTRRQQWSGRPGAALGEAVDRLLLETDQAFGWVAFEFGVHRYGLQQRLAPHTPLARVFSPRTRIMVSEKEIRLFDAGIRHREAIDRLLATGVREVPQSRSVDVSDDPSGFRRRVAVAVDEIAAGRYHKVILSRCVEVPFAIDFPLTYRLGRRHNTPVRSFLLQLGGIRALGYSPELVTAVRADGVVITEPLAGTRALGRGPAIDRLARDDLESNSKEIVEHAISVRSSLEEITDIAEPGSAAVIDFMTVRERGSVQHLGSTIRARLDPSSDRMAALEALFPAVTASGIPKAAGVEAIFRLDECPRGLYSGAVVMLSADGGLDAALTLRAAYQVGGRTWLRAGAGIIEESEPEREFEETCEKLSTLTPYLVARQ
AID504770 = E. coli YBA685 growth inhibition, screen for V. cholerae RctB inhibitors; E. coli YBA685 rctB-dependent plasmid, OD600 growth, 3 h; active compounds read low; z-score (concentration not given with the values); 130,000 tested, 0.27% active; AID 504770; in the data active means z-score below about -2, passing the limit was not always enough
MenB inh = inhibitors of Mycobacterium tuberculosis MenB enzyme; P9WNP5; MenB enzyme assay, absorbance read-out; inhibition, % (concentration not given with the values); 100,000 tested, 0.43% active; in the data active means inhibition above about 21%, passing the limit was not always enough
PV pol inh = inhibitors of poliovirus RNA polymerase binding and polymerization. P03300. poliovirus polymerase elongation, fluorescence polarization; active compounds read low. 150,000 tested, 0.66% active. % elongation, % (compound at 16.7 µg/mL). AID 588519; in the data active means % elongation below about 90%
Of the large screens only hits and unclear results are named; the others gave an inactive call; ! = not confirmed by another sample.

N#Cc1cccc(NC(=O)/C=C/c2cccc3ccccc23)c1	none (no result: Mtb MbtI inh)
CN(C)CCN1C(=O)C(=O)/C(=C(/O)c2ccc(Cl)cc2)C1c1cccs1 (centres undefined)	none (no result: Mtb MbtI inh, MenB inh, PV pol inh)
COC(=O)Nc1scc2c1c(=O)oc1ccccc12	Mtb MbtI inh 70.9
Cc1ccc(C(=O)CBr)cc1C	Mtb MbtI inh 88.4 (no result: MenB inh)
O=S1(=O)CCC(NC(=S)SCCOc2ccccc2)C1 (centres undefined)	AID504770 -3 (no result: Mtb MbtI inh, MenB inh, PV pol inh)
O=c1[nH]cnc2c1cnn2-c1ccc2ccccc2c1	none (no result: Mtb MbtI inh, MenB inh, PV pol inh)
CCCNC(=O)c1ccc(NC(C)=O)cc1	none (no result: Mtb MbtI inh)
C/C(O)=C(\C#N)P(C)(=O)OC(C)C (centres undefined)	MenB inh 41
CN(C)/C=C/C(=O)c1csc(-c2ccccc2)n1	none
O=C(O)c1ccc(Br)c(C(=O)O)c1	none (no result: Mtb MbtI inh)
CCSc1nc2sc3c(c2c(=O)n1CC)CCCC3	none
Cn1cccc1/C=C/C(=O)O	PV pol inh 76
CCCCN(C)Cc1ccncc1	none
CC1=C(c2ccc(C(C)C)cc2)S(=O)(=O)N=C1N1CCC(C(=O)NCc2ccccc2)CC1	PV pol inh 34 (no result: Mtb MbtI inh, AID504770, MenB inh)
C=CCc1cccc(O)c1O	Mtb MbtI inh 89 (no result: MenB inh)
Cc1ccc2nc3sc(C(=O)O)c(N)c3cc2c1	none
CCCCOC(=O)Sc1nc2ccccc2o1	Mtb MbtI inh 91
Cc1cc(=O)oc2cc(OCc3nnc(-c4ccccc4)o3)ccc12	none
c1ccc2sc(N3CCOCC3)nc2c1	none (no result: Mtb MbtI inh, MenB inh, PV pol inh)
CN(C)c1ccc(/C=C2\CCC=C2N2CCOCC2)cc1	none
Cn1ncc2c(c(SCc3ccc(Cl)cc3Cl)nn2C)c1=O	none
CC(C)(C)C1=CC(C(C#N)C#N)c2ccccc2O1 (centres undefined)	AID504770 -2.1 (no result: MenB inh)
C=CCn1c(C(C)Oc2ccc(Cl)cc2Cl)n[nH]c1=S (centres undefined)	none
CSc1cccc(NC(=O)c2noc3c2CSc2ccccc2-3)c1	none
O=C(CCCc1ccccc1)Nc1scc2c(=O)oc3ccccc3c12	PV pol inh 79 (no result: Mtb MbtI inh)
O=C(O)c1ccccc1-c1ccc(-c2cc(C(=O)O)c3cc(F)ccc3n2)o1	AID504770 -2.7
COc1ccc(-c2n[nH]c(=S)[nH]c2=O)cc1	Mtb MbtI inh 77
CNC(=O)c1sc(=S)n(-c2ccccc2)c1N	Mtb MbtI inh 66
CCOC(=O)[C@@H]1Nc2ccc(C(=O)O)cc2[C@@H]2C=CC[C@H]12	PV pol inh 68
CCN(CC)CCNC(=O)c1ccc2c(c1)sc1nc(-c3ccc(F)cc3)cn12	PV pol inh 89.0 (no result: Mtb MbtI inh, AID504770, MenB inh)
COc1ccc(NC(=S)NN)cc1Cl	Mtb MbtI inh 92.3
CCC(=O)c1c[nH]c(C(=O)Nc2ccc(OC)cc2)c1	none (no result: Mtb MbtI inh, MenB inh, PV pol inh)
Cc1cc(C)c2[nH]c(O)c(N=NC(=S)NCC3CCCO3)c2c1 (centres undefined)	none
CCCc1[nH]nc2c1C1(CCN(C(C)=O)CC1)C(C#N)=C(N)O2	none
O=C(c1ccc(F)cc1)N1CCc2ccccc2C1	PV pol inh 85.0 (no result: Mtb MbtI inh)
CC(C)C(c1nnnn1Cc1ccccc1)N1CCN(c2ccccc2)CC1 (centres undefined)	MenB inh 32
CCc1nnc(NC(=O)c2nc(-c3ccc(Cl)cc3)n3c2CCCCC3)s1	none
COC(=O)C1=C(Nc2ccccc2NC(=O)C(C)C)CSC1	none (no result: Mtb MbtI inh, MenB inh, PV pol inh)
N#Cc1cnc(SCCc2ccccc2)nc1N	MenB inh 33.1
O=S1(=O)CCC(NC(=S)SCCOc2ccccc2OCCO)C1 (centres undefined)	AID504770 -3
O=C(O)C(CO)c1ccccc1 (centres undefined)	MenB inh 26
CCN(CC)CCNC(=O)c1ccc2c(=O)n3nc(Nc4ccccc4OC)sc3nc2c1	PV pol inh 65 (no result: Mtb MbtI inh, AID504770, MenB inh)
C=C(C)CN(CC)C(=O)CSc1nc2ncc(Cl)cc2[nH]1	PV pol inh 88
O=C(Oc1nsnc1N1CCOCC1)c1ccccc1	PV pol inh 47 (no result: Mtb MbtI inh)
N#CCC(=O)c1ccccc1	none (no result: MenB inh)
CC1=NN(c2nc3ccccc3[nH]2)C(=O)C1Cc1ccccc1 (centres undefined)	Mtb MbtI inh 75.7
Oc1ccc(Cl)cc1-c1csnn1	AID504770 -2.2
CCOC(=O)N1CCC(NC(=O)Cn2c(=O)oc3ccccc32)CC1	none
Clc1ccc(CNc2nc3ccccc3[nH]2)cc1Cl	AID504770 -2.8
Cc1cc(C)cc(OC(=O)c2cccnc2)c1	none
CCCc1cc(=O)oc2cc(O)cc(O)c12	none (no result: Mtb MbtI inh, MenB inh, PV pol inh)
COc1ccccc1N1CCN(C(=O)c2nc(-c3ccc(C)cc3)n3c2CCCCC3)CC1	none (no result: Mtb MbtI inh, AID504770, MenB inh)
CCc1cc(C(=O)O)c(NC(=O)c2ccc(Br)cc2)s1	none (no result: MenB inh)
N#CCCn1c(=S)[nH]c2ccccc21	PV pol inh 82.0
O=C(Sc1ccc(C(F)(F)F)cn1)c1csc(C2COc3ccccc3O2)n1 (centres undefined)	Mtb MbtI inh 70.7
CCCNC(=O)N(C)c1ncnnc1NC	MenB inh 28.8
CC(Sc1nc(-c2ccccc2)cs1)C(=O)NC(N)=O (centres undefined)	none
c1ccc2sc(SN3CCOCC3)nc2c1	Mtb MbtI inh 84
C/C(=N\NC(=O)C(F)(F)F)c1ccccc1O	MenB inh 34
O=C1CCCN2N=C(SCC(=O)N3CCc4ccccc43)SC2=N1	none (no result: Mtb MbtI inh, MenB inh, PV pol inh)
CNc1nc(-c2ccccc2)[n+](-c2ccccc2)s1	Mtb MbtI inh 100 (no result: MenB inh)
COc1ccc2[nH]cc(C(=O)CSc3nnc(-c4ccoc4)c(-c4ccoc4)n3)c2c1	Mtb MbtI inh 75
COC(=O)c1ccc(C2(C#N)C(=O)Nc3ccccc32)cc1 (centres undefined)	none (no result: MenB inh)
COc1ccc(CC(=O)Sc2nc3ccccc3s2)cc1	none (no result: Mtb MbtI inh)
Cc1nn(-c2ccccc2)c2c1P(=S)(N1CCOCC1)N(C)C(c1ccccc1)=N2 (centres undefined)	PV pol inh 82
N=C(N)SCC(=O)Nc1ccccc1	MenB inh 23
COc1ccc(-c2sc(C(=O)O)cc2C)cc1	none
O=C(Oc1ccc2c(c1)OCO2)c1cccc(Cl)c1	none
O=C(O)CC(CP(c1ccccc1)c1ccccc1)C(=O)O (centres undefined)	none
Cc1ccc(C(=O)c2sc(Nc3ccc(F)cc3)c(C#N)c2N)cc1	PV pol inh 77 (no result: Mtb MbtI inh, AID504770, MenB inh)
CC1=Nc2c(c(C)nn2-c2ccccc2)C(C(F)(F)F)(C(F)(F)F)O1	none (no result: MenB inh)
CCS(=O)(=O)N1CCN(S(=O)(=O)c2ccc(C)cc2)CC1	none
COc1cccc(-c2n[nH]c3c2C(c2ccccc2)NC3=O)c1 (centres undefined)	none
CCc1cc(C(=O)O)n(C)n1	MenB inh 29
CCCc1cc(=O)oc2cc3occ(-c4ccccc4)c3cc12	none
CCN(CC)CCNc1nc2c(c(=O)n(C)c(=O)n2C)n1CCc1ccccc1	MenB inh 22.7
C=CCN(CC=C)C(=O)C[n+]1cccc(C(N)=O)c1	none
N#CSCC(=O)N1c2ccccc2CCc2ccccc21	MenB inh 33
NC(=O)CSc1nc2cc(S(=O)(=O)N3CCOCC3)ccc2o1	PV pol inh 76
CSCCC(N)c1nc2ccccc2n1Cc1ccccc1 (centres undefined)	none (no result: MenB inh)
Cc1[nH]n(-c2ccccc2)c(=O)c1N=O	none
CCOC(=O)c1c(C)oc2nc(COC(=O)c3cc(-c4ccc(Cl)cc4)nc4ccccc34)nc(N)c12	AID504770 -4.65
CN(C)CCCN1C(=O)C(=O)/C(=C(/O)c2ccc(S(=O)(=O)N(C)C)cc2)C1c1ccccc1 (centres undefined)	none
